Among the test systems are DU-145 prostate; K-562 leukemia; MALME-3M melanoma; MDA-MB-231 breast; RXF 393 renal; SF-268 CNS; SF-295 CNS; SF-539 CNS; UACC-257 melanoma; M14 melanoma; HCT-15 colon; HT29 colon; SNB-75 CNS; SNB-19 CNS; U251 CNS; PC-3 prostate; SK-MEL-5 melanoma; UACC-62 melanoma; LOX IMVI melanoma; SK-MEL-28 melanoma.
Holding throughout (test): NCI-60 one-dose screen, 48 h (100 = growth as untreated, 0 = no growth, -100 = all killed)
Details in all cases: 10 µM unless noted

Compounds without any hit were thinned out: in the full panel of roughly 83,000, 20% have a hit.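 The test compound was applied at a single concentration to cells in 96-well plates for 48 hours, and percent growth was recorded.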 Values without a mark were called inactive. Calls of active or inactive are those of the source. Rule for the calls: active = growth percent below 10; inactive = the rest.

`COCC(=O)NC/C=C/c1ccc2ncnc(Nc3ccc(Oc4ccc(C)nc4)c(C)c3)c2c1`: the growth was 30.7% in the experiment on DU-145 prostate; 47.9% in the experiment with K-562 leukemia; 4.79% (active) with MALME-3M melanoma; 42.7% in the experiment on MDA-MB-231 breast; 45.4% with RXF 393 renal; 52.3% in the experiment with SF-268 CNS. The growth in the experiment with SF-295 CNS is 62.4%; in the experiment with SF-539 CNS, 48%; in the experiment on UACC-257 melanoma, 24.6%; in the experiment on M14 melanoma, 13.1%; in the experiment with HCT-15 colon, 33.3%; with HT29 colon it was 12.2%. For the same compound, the growth was 57.2% in the experiment with SNB-75 CNS; 77.9% in the experiment on SNB-19 CNS; 62.9% in the experiment on U251 CNS; 74.1% in the experiment on PC-3 prostate; 13.1% in the experiment with SK-MEL-5 melanoma; 7.95% (active) in the experiment on UACC-62 melanoma. The results for the growth in the experiment with LOX IMVI melanoma and with SK-MEL-28 melanoma were 31.7% and 12.2%, respectively.
As to `CCCNC(=O)c1cn2ncnc(Nc3cc(C(=O)NC4CC4)ccc3C)c2c1C`, the growth was 103% with DU-145 prostate; 85% with K-562 leukemia; 3.42% (active) with MALME-3M melanoma; 79.2% in the experiment on MDA-MB-231 breast; 40% in the experiment on RXF 393 renal; 88% with SF-268 CNS. Also, the growth was 79.5% in the experiment with SF-295 CNS; 77.3% with SF-539 CNS; 65.6% in the experiment on UACC-257 melanoma; 92.4% with M14 melanoma; 87.2% in the experiment on HCT-15 colon; 81.9% in the experiment on HT29 colon. Besides, the growth in the experiment on SNB-75 CNS is 74.6%; in the experiment with SNB-19 CNS it was 70.7%; in the experiment on U251 CNS, 77.2%; in the experiment on PC-3 prostate, 74.3%; in the experiment on SK-MEL-5 melanoma it was 38.2%; in the experiment on UACC-62 melanoma it was 49.1%. Further, the growth is 40.1% with LOX IMVI melanoma and 30.1% in the experiment on SK-MEL-28 melanoma.
In the case of `NC1(c2ccc(-c3nc4ccn5c(=O)[nH]nc5c4cc3-c3ccccc3)cc2)CCC1`, the growth was 60.9% in the experiment with DU-145 prostate; -16.8% (active) in the experiment on K-562 leukemia; -70.8% (active) in the experiment with MALME-3M melanoma; 37.4% in the experiment on MDA-MB-231 breast; -21.7% (active) in the experiment on RXF 393 renal; 52.3% in the experiment with SF-268 CNS. For the same compound, the growth was -65.5% (active) in the experiment on SF-295 CNS; -80.9% (active) in the experiment on SF-539 CNS; -67.6% (active) in the experiment on UACC-257 melanoma; -66.5% (active) with M14 melanoma; 15.2% with HCT-15 colon; -7.85% (active) with HT29 colon. For the same compound, the growth in the experiment on SNB-75 CNS was -8.24% (active); with SNB-19 CNS, 18.1%; in the experiment with U251 CNS it was -3.88% (active); in the experiment with PC-3 prostate it was 21.3%; in the experiment with SK-MEL-5 melanoma it was -85.7% (active); with UACC-62 melanoma, 47.5%. Also, the growth in the experiment with LOX IMVI melanoma was -57.6% (active); in the experiment on SK-MEL-28 melanoma it was -66.7% (active).
As for `COc1cccc(NC(=O)Nc2ccc(Nc3ncnc4sc5c(c34)CCN(C(=O)CCl)C5)cc2)c1`, the growth in the experiment on DU-145 prostate is 118%; in the experiment on K-562 leukemia, 91.3%; in the experiment with MALME-3M melanoma, 116%; with MDA-MB-231 breast it was 92.7%; in the experiment on RXF 393 renal it was 99.1%; with SF-268 CNS, 91.3%. Further, the growth was 98.1% with SF-295 CNS; 106% in the experiment on SF-539 CNS; 93.4% in the experiment with UACC-257 melanoma; 101% in the experiment with M14 melanoma; 118% with HCT-15 colon; 90.2% in the experiment on HT29 colon. Besides, the growth in the experiment with SNB-75 CNS is 86.4%; in the experiment with SNB-19 CNS, 102%; with U251 CNS it was 95.5%; in the experiment with PC-3 prostate, 90.7%; in the experiment with SK-MEL-5 melanoma it was 106%; in the experiment with UACC-62 melanoma, 94.8%. In addition, the growth in the experiment with SK-MEL-28 melanoma is 117%.
Turning to `COc1cc2ncnc(Nc3cccc(Cl)c3F)c2cc1OC(=O)N1CCN(C)C[C@H]1C`, the growth in the experiment with DU-145 prostate was 65%; with K-562 leukemia, 60.9%; in the experiment on MALME-3M melanoma it was 106%; in the experiment on MDA-MB-231 breast, 78.7%; in the experiment with RXF 393 renal, 67.9%; in the experiment on SF-268 CNS, 73.4%. Further, the growth in the experiment with SF-295 CNS is 83.7%; in the experiment with SF-539 CNS, 84.1%; in the experiment on UACC-257 melanoma it was 68.8%; with M14 melanoma it was 84.9%; in the experiment on HCT-15 colon, 75.1%; in the experiment with HT29 colon, 53.9%. Further, the growth in the experiment on SNB-75 CNS is 71%; in the experiment on SNB-19 CNS it was 83.4%; with U251 CNS, 75.8%; in the experiment on PC-3 prostate it was 64.4%; in the experiment on SK-MEL-5 melanoma it was 81.3%; with UACC-62 melanoma, 77.3%. The growth with SK-MEL-28 melanoma is 87.3%.
With `O=C(Nc1ccc(-c2ccnc(Nc3ccc(N4CCOCC4)cc3)n2)cc1)[C@@H]1CCCN1`, the growth in the experiment with DU-145 prostate is 67.1%; with K-562 leukemia, 16%; in the experiment with MALME-3M melanoma it was 71.5%; in the experiment on MDA-MB-231 breast it was 48.6%; in the experiment with RXF 393 renal, 5.11% (active); in the experiment on SF-268 CNS it was 55.6%. Besides, the growth is 35.9% in the experiment with SF-295 CNS; 25.3% in the experiment on SF-539 CNS; 16.8% in the experiment on UACC-257 melanoma; 51.7% with M14 melanoma; 23.3% in the experiment on HCT-15 colon; 18.6% with HT29 colon. The growth in the experiment on SNB-75 CNS is -1.55% (active); in the experiment on SNB-19 CNS, 83.4%; with U251 CNS, 51.4%; in the experiment on PC-3 prostate, 61.2%; with SK-MEL-5 melanoma it was 49.2%; in the experiment on LOX IMVI melanoma, 30.4%. For the same compound, in the experiment with SK-MEL-28 melanoma, the growth is 54.5%.
`CO[C@H]1C[C@@H]2CC[C@@H](C)[C@@](O)(O2)C(=O)C(=O)N2CCCC[C@H]2C(=O)O[C@H]([C@H](C)C[C@@H]2CC[C@@H](OP(C)(C)=O)[C@H](OC)C2)CC(=O)[C@H](C)/C=C(\C)[C@@H](O)[C@@H](OC)C(=O)[C@H](C)C[C@H](C)\C=C/C=C/C=C/1C`: the growth in the experiment on DU-145 prostate is 46%; with K-562 leukemia, 48.4%; in the experiment on MALME-3M melanoma it was 40.4%; with MDA-MB-231 breast it was 71.7%; with RXF 393 renal it was 18.9%; with SF-268 CNS it was 62.9%. For the same compound, the growth with SF-295 CNS is 23.5%; with SF-539 CNS, 41.8%; with UACC-257 melanoma it was 30.7%; in the experiment with M14 melanoma, 66.4%; with HCT-15 colon it was 47.6%; in the experiment on HT29 colon, 40.3%. Besides, the growth in the experiment with SNB-75 CNS is 17.6%; with SNB-19 CNS it was 53%; in the experiment with U251 CNS, 40.4%; with PC-3 prostate, 42.2%; with SK-MEL-5 melanoma, 51.6%; in the experiment on UACC-62 melanoma, 39.5%. For the same compound, in the experiment on SK-MEL-28 melanoma, the growth is 54.4%.
For the compound `CS(=O)(=O)N1CCN(Cc2cc3nc(-c4cccc5[nH]ncc45)nc(N4CCOCC4)c3s2)CC1`, the growth in the experiment with DU-145 prostate is 18.8%; in the experiment with K-562 leukemia, 64%; in the experiment with MALME-3M melanoma, 1.98% (active); in the experiment with MDA-MB-231 breast, 51.5%; in the experiment on RXF 393 renal it was -23.3% (active); in the experiment with SF-268 CNS, 30.3%. The growth in the experiment with SF-295 CNS is 3.4% (active); in the experiment on SF-539 CNS, -2.44% (active); in the experiment with UACC-257 melanoma, 14.7%; in the experiment on M14 melanoma it was 40%; with HCT-15 colon, 19.3%; with HT29 colon, 11.4%. Moreover, the growth in the experiment with SNB-75 CNS was -25.6% (active); in the experiment with SNB-19 CNS, 34.9%; in the experiment with U251 CNS, 34%; with PC-3 prostate, 18.2%; with SK-MEL-5 melanoma it was 33.5%; in the experiment on LOX IMVI melanoma, 15.5%. The growth in the experiment on SK-MEL-28 melanoma is 10.6%.
